Calls of active or inactive are those of the source.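 How the source made its calls: active means compounds that cut cell ATP glow, with a fitted half-effect dose at or under their top tested dose; inconclusive means flat partial loss of 30 to 70 percent, or poor fit; inactive means the rest.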

This assay can be described thus: viability loss in A549 lung cancer cells – cell-based, CellTiter-Glo luminescence, dry powder, set 2, cytotoxicity control, dose response (AID 743152). The settings on record: CellTiter-Glo ATP luminescence, 72 h; series mostly up to 26 µM; activity, negative = cytotoxicity: at the top concentration. For orientation: Cellular ATP, detected with luciferase, serves as a proxy for viable cell number.
As for `C[C@@H]1CC(=O)NN=C1c1ccc(-c2cncnc2)cc1`, the “activity, negative = cytotoxicity” value was 1.75% (inactive).
On to `O=C1CN2Cc3c(ccc(Cl)c3Cl)N=C2N1`, for which the “activity, negative = cytotoxicity” value was 12.6% (inactive).
Consider `CC(=O)Nc1ccc(C2=NNC(=O)C[C@H]2C)cc1[N+](=O)[O-]`, for which the “activity, negative = cytotoxicity” value is 4.47% (inactive).
As for `CCN1N=C(c2ccc(N(CC)CC)cc2)[C@H](C)CC1=O`, the figure is -8.64% (inactive).
`C[C@H]1CC(=O)NN=C1c1ccc(N2CCOCC2)c(F)c1`: the “activity, negative = cytotoxicity” value was 1.72% (inactive).
Consider `C[C@@H]1CC(=O)NN=C1c1ccc(Cl)cc1`, for which the “activity, negative = cytotoxicity” value was -0.617% (inactive).
On to `Cn1c(NC(=O)c2ccccc2)nc2ccccc21`, for which the “activity, negative = cytotoxicity” value is -8.4% (inactive).
`CCN(CC)c1ccc(C2=NNC(=O)CC2C)cc1[N+](=O)[O-]` (stereo not drawn): the “activity, negative = cytotoxicity” value was 10.5% (inactive).
Consider `C[C@@H]1CC(=O)NN=C1c1ccc(F)c(F)c1`, for which the “activity, negative = cytotoxicity” value was -0.368% (inactive).
As to `COc1cc2c(cc1OC)-c1cc(=Nc3c(C)cc(C)cc3C)n(C)c(=O)n1CC2`, the “activity, negative = cytotoxicity” value is 12.6% (inactive).
Regarding `C[C@@H]1CC(=O)NN=C1c1ccc(C2CCCCC2)cc1`, the “activity, negative = cytotoxicity” value was 4.9% (inactive).
Regarding `C[C@@H]1CC(=O)NN=C1c1ccc(N2CCOCC2)cc1`, the “activity, negative = cytotoxicity” value was -5.32% (inactive).
In the case of `C[C@@H]1CC(=O)NN=C1c1ccc(N2CCOCC2)c(F)c1`, the “activity, negative = cytotoxicity” value is 10.5% (inactive).

Values taken from PubChem BioAssay AID743152 (Broad Institute, 2013).
